Assay in all cases: DAPPL (digital affinity profiling via proximity ligation, sequencing); 10 mM Tris-HCl pH 7.5, 50 mM NaCl, 1 mM DTT, 4% glycerol, room temperature, 30 min; GST-TFs on glutathione beads, 16-mer random dsDNA library, 0.1% formaldehyde crosslink after washing; high values mean tight binding
Settings in all cases: protein: recombinant; tags: N-terminal GST; dsDNA, one strand shown

The target of assay [1] is T1, ELK1 (Homo sapiens, UniProt P19419 1-428).
T1 sequence: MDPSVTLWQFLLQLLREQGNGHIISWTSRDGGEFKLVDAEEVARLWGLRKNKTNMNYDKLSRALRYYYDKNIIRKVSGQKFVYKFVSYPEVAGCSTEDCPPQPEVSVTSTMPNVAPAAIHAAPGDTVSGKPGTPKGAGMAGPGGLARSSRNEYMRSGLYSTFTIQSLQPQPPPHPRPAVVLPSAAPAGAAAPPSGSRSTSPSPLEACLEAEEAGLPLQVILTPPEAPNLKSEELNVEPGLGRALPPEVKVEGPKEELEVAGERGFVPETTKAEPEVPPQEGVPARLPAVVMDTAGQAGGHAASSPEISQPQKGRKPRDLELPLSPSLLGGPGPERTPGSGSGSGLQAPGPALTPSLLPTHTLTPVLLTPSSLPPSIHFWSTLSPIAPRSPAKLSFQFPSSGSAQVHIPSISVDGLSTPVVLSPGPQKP
The procedure, abridged: (§1)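 GST fusions of human transcription factors were expressed in yeast and captured with glutathione beads. Once given DNA barcodes and pooled alongside a tag-only sample, they were incubated for 30 min at room temperature with 200 nmole of a random double-stranded 16-mer DNA library in Tris/NaCl/DTT/glycerol buffer, then washed, crosslinked (0.1% formaldehyde), proximity-ligated, PCR-amplified and sequenced on an Illumina NextSeq500. The binding signal of each hexamer is its read frequency for a factor divided by its frequency for the tag-only sample.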

The target of assay [2] is T2, GABPA (Homo sapiens, UniProt Q06546 1-454).
T2 sequence: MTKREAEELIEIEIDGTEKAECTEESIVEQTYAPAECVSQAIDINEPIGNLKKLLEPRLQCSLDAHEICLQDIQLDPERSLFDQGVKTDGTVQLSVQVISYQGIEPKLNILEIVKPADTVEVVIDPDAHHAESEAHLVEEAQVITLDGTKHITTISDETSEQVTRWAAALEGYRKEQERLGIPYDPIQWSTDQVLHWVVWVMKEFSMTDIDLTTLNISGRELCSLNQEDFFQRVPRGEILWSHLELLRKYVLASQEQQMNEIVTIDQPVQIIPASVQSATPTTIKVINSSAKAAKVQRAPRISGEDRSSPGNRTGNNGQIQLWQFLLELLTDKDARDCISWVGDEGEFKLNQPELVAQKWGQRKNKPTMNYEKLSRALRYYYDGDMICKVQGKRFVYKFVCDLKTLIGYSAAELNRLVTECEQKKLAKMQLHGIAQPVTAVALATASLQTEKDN
The procedure, abridged:
as §1

Assay [3] addresses ELF1 (Homo sapiens, UniProt P32519 1-619). The method, boiled down:
as §1

Assay [4] deals with T3, EHF (Homo sapiens, UniProt Q9NZC4 1-300).
T3 sequence: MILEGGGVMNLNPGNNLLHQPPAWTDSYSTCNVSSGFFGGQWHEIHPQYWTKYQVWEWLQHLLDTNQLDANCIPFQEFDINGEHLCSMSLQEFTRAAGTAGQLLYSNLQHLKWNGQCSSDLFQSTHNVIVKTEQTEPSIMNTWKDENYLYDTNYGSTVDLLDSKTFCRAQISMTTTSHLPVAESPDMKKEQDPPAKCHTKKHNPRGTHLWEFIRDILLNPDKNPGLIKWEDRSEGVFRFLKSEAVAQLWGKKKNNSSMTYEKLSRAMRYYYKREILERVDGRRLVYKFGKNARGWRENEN
The method, boiled down: as §1

Assay [5] deals with SPIB (Homo sapiens, UniProt Q01892 1-262). The procedure, abridged:
as §1

For assay [6], the target named is T4, FEV (Homo sapiens, UniProt Q99581 1-238).
T4 sequence: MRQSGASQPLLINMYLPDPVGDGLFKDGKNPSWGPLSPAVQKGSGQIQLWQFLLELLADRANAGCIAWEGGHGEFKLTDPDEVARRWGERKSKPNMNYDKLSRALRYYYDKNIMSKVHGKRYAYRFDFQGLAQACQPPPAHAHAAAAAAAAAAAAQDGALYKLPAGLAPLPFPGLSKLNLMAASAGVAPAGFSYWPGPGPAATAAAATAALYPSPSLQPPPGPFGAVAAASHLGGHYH
The method, boiled down:
as §1

Assay [7] has as its target ETV5 (Homo sapiens, UniProt P41161 1-510). The method, boiled down:
as §1

The target in assay [8] is ELF4 (Homo sapiens, UniProt Q99607 1-663). The procedure, abridged:
as §1

Assay [9] addresses T5, ELK4 (Homo sapiens, UniProt P28324-2 1-405).
T5 sequence: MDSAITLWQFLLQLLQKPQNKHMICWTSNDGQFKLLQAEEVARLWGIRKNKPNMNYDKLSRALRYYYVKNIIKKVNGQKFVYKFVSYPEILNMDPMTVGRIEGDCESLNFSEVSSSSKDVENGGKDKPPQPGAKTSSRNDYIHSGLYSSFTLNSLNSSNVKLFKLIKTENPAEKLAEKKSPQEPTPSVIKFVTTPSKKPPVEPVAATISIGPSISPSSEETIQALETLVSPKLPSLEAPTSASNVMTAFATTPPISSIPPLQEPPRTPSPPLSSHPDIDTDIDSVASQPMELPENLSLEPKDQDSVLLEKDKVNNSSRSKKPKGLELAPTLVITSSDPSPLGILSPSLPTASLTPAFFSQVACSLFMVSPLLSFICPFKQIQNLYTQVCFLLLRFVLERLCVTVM
The procedure, abridged: as §1

In assay [10] the target is T6, ETV2 (Homo sapiens, UniProt O00321 1-342).
T6 sequence: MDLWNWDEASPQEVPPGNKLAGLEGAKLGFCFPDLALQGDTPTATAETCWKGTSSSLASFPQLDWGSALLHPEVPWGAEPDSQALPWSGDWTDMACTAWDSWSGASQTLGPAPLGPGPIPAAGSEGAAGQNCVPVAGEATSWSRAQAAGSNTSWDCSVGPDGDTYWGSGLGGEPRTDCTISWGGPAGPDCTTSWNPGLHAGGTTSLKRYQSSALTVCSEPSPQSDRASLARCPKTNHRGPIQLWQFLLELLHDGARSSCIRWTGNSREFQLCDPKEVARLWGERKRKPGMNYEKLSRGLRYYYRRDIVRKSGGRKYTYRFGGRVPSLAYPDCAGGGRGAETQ
The procedure, abridged: as §1

For assay [11], the target named is T7, ERF (Homo sapiens, UniProt P50548 1-548).
T7 sequence: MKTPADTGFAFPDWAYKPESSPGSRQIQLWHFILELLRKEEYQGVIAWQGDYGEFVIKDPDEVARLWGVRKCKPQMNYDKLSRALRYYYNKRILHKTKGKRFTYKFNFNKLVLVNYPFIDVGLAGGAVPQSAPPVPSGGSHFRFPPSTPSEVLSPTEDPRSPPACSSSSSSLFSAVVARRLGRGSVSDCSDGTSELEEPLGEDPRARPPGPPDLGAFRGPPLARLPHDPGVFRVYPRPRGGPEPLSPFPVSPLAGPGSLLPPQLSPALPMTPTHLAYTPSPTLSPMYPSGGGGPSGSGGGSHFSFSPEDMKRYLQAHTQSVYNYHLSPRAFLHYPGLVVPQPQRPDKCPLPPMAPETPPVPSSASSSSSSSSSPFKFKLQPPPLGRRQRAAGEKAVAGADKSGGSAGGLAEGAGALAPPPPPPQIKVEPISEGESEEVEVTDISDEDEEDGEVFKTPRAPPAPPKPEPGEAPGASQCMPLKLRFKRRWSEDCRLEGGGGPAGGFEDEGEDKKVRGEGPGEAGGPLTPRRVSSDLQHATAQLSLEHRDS
The procedure, abridged: as §1

Assay [12] has as its target T8, SPDEF (Homo sapiens, UniProt O95238 1-335).
T8 sequence: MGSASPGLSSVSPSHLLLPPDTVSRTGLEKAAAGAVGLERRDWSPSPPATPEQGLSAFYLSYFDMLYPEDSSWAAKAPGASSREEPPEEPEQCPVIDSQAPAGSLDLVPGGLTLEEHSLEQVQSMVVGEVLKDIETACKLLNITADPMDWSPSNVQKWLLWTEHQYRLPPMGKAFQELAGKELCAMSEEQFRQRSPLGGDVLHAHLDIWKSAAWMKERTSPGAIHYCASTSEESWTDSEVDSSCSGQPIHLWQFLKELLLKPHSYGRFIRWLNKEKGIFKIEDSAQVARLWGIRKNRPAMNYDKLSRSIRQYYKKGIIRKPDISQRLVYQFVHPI
The procedure, abridged:
as §1

Assay [13] addresses T9, ETV3 (Homo sapiens, UniProt P41162-2 1-143).
T9 sequence: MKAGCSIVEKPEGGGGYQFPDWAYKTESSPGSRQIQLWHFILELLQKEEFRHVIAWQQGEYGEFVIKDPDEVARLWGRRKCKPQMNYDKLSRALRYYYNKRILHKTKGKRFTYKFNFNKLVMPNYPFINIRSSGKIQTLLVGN
The procedure, abridged:
as §1

Assay [14] addresses ETV6 (Homo sapiens, UniProt P41212 1-452). The method, boiled down:
as §1

Chain of ELF1 (P32519 whole entry): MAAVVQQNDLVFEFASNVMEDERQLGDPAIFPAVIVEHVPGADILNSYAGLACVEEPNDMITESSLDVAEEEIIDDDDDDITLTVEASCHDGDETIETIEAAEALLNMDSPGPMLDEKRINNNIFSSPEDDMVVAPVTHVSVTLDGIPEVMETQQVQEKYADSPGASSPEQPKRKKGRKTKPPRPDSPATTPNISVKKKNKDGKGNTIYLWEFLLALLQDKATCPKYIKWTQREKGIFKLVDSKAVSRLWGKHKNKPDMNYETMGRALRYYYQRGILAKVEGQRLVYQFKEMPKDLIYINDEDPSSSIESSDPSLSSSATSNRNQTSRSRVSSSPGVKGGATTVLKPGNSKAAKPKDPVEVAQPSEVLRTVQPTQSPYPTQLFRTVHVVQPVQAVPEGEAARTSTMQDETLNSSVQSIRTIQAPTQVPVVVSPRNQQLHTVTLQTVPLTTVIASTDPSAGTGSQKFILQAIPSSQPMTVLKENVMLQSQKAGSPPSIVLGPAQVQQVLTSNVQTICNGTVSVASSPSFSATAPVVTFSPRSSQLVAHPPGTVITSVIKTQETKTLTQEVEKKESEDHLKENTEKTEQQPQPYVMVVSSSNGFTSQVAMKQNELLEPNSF
Chain of ELF4 (Q99607 whole entry): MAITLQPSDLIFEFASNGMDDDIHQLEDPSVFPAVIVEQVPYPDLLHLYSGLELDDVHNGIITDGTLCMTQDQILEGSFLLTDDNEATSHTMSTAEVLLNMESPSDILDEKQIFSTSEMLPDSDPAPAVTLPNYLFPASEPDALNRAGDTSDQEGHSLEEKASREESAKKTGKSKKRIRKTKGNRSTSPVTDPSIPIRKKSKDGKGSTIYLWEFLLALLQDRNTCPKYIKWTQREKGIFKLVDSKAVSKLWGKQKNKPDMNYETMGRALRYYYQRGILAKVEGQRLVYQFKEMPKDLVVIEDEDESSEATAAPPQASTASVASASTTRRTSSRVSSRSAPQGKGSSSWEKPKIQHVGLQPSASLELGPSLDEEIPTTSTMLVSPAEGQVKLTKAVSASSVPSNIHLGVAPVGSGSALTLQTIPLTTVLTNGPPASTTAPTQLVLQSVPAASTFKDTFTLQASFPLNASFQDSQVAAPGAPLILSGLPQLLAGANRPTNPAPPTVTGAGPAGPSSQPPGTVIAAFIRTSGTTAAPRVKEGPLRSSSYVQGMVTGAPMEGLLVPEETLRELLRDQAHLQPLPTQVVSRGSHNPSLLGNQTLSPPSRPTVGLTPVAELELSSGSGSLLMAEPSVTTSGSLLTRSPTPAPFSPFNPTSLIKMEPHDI
Chain of SPIB (Q01892 whole entry): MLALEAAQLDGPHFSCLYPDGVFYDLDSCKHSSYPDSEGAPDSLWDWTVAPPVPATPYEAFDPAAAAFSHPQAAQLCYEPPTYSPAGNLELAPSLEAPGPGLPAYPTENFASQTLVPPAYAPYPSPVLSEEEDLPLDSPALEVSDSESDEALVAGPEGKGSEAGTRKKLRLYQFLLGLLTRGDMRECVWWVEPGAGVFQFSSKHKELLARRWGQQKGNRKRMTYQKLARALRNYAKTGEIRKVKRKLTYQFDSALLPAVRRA
Chain of ETV6 (P41212 whole entry): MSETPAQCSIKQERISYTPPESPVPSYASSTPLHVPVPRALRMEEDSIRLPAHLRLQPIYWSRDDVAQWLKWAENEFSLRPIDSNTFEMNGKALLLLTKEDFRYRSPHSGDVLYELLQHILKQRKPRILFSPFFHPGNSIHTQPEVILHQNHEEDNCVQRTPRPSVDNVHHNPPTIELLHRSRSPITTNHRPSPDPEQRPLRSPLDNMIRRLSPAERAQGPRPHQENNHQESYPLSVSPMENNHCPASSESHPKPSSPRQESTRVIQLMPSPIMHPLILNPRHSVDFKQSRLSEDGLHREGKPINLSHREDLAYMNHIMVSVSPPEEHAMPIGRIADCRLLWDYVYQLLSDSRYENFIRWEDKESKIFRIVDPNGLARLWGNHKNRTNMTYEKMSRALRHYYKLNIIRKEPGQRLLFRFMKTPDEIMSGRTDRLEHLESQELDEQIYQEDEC
Chain of ETV5 (P41161 whole entry): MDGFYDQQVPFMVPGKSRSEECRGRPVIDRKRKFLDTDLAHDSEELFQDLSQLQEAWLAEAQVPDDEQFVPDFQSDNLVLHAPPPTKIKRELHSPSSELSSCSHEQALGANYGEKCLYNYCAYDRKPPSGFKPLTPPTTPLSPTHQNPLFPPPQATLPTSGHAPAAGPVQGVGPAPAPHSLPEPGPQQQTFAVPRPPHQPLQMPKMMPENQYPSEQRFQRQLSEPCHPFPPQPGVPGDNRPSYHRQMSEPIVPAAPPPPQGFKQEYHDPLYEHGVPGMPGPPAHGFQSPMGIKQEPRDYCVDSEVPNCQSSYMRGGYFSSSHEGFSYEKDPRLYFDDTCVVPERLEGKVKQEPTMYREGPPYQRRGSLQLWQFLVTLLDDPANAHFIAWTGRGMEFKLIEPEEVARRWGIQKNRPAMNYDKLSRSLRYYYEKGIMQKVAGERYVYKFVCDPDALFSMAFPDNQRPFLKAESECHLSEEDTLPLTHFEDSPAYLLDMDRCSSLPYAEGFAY

Regarding ACCAAA, the binding signal is 1.05 fold enrichment (6-mer frequency, TF over GST control) in assay [1]; 1.01 fold enrichment (6-mer frequency, TF over GST control) in assay [2]; 1.04 fold enrichment (6-mer frequency, TF over GST control) in [3]; 1.07 fold enrichment (6-mer frequency, TF over GST control) in assay [4]; 1.03 fold enrichment (6-mer frequency, TF over GST control) in [5]; 1.07 fold enrichment (6-mer frequency, TF over GST control) in assay [6]. Moreover, the binding signal was 1.03 fold enrichment (6-mer frequency, TF over GST control) in assay [7]; 1.1 fold enrichment (6-mer frequency, TF over GST control) in assay [8]; 1.02 fold enrichment (6-mer frequency, TF over GST control) in [9]; 1.14 fold enrichment (6-mer frequency, TF over GST control) in assay [10]; 1.03 fold enrichment (6-mer frequency, TF over GST control) in assay [11]; 1.04 fold enrichment (6-mer frequency, TF over GST control) in assay [12]. In addition, the binding signal in assay [13] is 1.02 fold enrichment (6-mer frequency, TF over GST control); in assay [14] it was 1.03 fold enrichment (6-mer frequency, TF over GST control).
